The results in this text go back to PubChem BioAssay (NCATS).

Records with an inconclusive call do not appear. The source made the active and inactive calls. Unless noted, no stated cut-off is given here; in the data, active means potency below about 10 µM; inactive means the rest. Some results are limits rather than exact numbers.

Sequence of Lysosomal acid glucosylceramidase (Homo sapiens) (P04062 whole entry, looked up): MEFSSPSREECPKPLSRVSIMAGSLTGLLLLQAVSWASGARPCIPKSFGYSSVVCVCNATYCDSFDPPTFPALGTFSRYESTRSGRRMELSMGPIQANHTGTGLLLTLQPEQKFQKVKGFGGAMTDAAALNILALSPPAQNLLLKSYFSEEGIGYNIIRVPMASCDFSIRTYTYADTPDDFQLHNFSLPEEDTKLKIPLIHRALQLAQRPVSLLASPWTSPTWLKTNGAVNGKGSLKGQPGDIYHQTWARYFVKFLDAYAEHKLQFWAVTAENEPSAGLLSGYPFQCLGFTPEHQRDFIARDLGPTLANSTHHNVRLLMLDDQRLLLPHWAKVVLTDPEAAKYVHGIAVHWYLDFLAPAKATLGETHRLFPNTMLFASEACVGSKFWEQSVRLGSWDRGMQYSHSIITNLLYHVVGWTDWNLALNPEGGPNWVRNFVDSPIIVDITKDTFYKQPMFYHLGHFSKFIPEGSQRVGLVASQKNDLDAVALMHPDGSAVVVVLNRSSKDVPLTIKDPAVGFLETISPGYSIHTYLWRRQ

One assay concerns the target Lysosomal acid glucosylceramidase (Homo sapiens) (UniProt P04062). In words: Glucocerebrosidase-p2 (AID 348). Further: potency means the concentration at half of the fitted maximal effect. The settings on record: purified GBA, blue fluorogenic substrate, 40 min. The text has this: Beta-glucocerebrosidase catalyzes the hydrolysis of beta-glucocerebroside to glucose and ceramide. The inherited deficiency of beta-glucocerebrosidase results in Gaucher disease, which is characterized by a wide variety of symptoms including hepatosplenomegaly, anemia, thrombocytopenia, bony lesions and bone marrow infiltration with characteristic storage cells, known as Gaucher cells. There are also forms of the disorder affecting the central nervous system. Patients with the same genotypes can manifest with diverse clinical presentations and it is believed that improper folding and trafficking of beta-glucocerbrosidase may contribute to the phenotypes observed.
Low molecular weight molecules, acting as chaperones, may potentially restore trafficking of misfolded beta-glucocerebrosidase from the endoplasmic reticulum to the lysosomes, thereby enhancing functional lysosomal beta-glucocerebrosidase activity.
Using normal beta-glucocerebrosidase, an assay was developed to screen for small molecule inhibitors that could potentially act as molecular chaperones on the mutant forms [developed with NIH investigator Dr. Ellen Sidransky#s laboratory]. Two pro-fluorescent substrates were chosen for two screens against a small molecule library. One beta-glucocerebrosidase assay used Resorufin beta-D-Glucopyranoside (Marker Gene Technology Inc.), generating a red fluorescent product. The second assay used […] fluorescent product. The Km for the Resorufin beta-D-Glucopyranoside and Fluorescein di-beta-D-Glucopyranoside were determined to be 71.2 uM and 855 uM, respectively. The IC50 values of Conduritol B Epoxide, a known glucocerebrosidase inhibitor, were determined to be 87.5 uM and 117 uM, respectively. The use of two difference pro-fluorescent substrates in the screens helped to eliminate false positives. All compounds were screened in a titration series resulting in AC50s (e.g., IC50s or EC50s). Data normalization and AC50 calculations were accomplished using GeneData software.
NCGC Assay Protocol Summary
Both enzyme and substrate were diluted in buffer composed of 50mM citric acid/KH2PO4, 10mM sodium taurocholate and 0.01% tween-20 at pH 5.9. The final concentration of the enzyme was 0.2 nM in both assays. The compound library was titrated in 7 to 15 concentrations for the primary screens with a final concentration ranging from 0.6 nM to 50 uM. This particular assay protocol is for the "blue" substrate, and it was performed in 1536-well plate format as follows:
Blue fluorescence substrate assay:
1 uL substrate (final concentration of 80 uM)
Incubate at room temperature (RT) for 40 minutes
3 uL stop solution (1 M NaOH and 1 M glycine in water)
Read the plate in Viewlux plate reader (Ex=365(10) and Em=440(10)).
Regarding `NCCSSCCN`, the Potency is > 11.4 µM (inactive).

In the case of `CN(C)c1ccc(C(=C2C=CC(=[N+](C)C)C=C2)c2ccccc2)cc1`, the Potency was > 11.4 µM (inactive).

As for `Clc1ccccc1-c1nc(-c2ccncc2)no1`, the Potency was > 11.4 µM (inactive).

With `O=C(O)CC[C@@H](C(=O)O)N1C(=O)c2ccccc2C1=O`, the Potency was > 11.4 µM (inactive).

Regarding `c1cnc2c(c1)ccc1cccnc12`, the Potency is > 11.4 µM (inactive).

Turning to `CN1[C@@H]2CC[C@H]1CC(OC(c1ccccc1)c1ccccc1)C2` (some centres not stated), the Potency is > 11.4 µM (inactive).

Test system in another assay: not listed separately
Briefly: AP1 Signaling Pathway (AID 357; active means well fitted curve in either direction with a large enough effect, not every such curve was filed as active;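 further: ME-180 reporter cells stimulated with EGF at its EC50 level; on the % scale 0 is the no-effect control and ±100 the full control effect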). The following applies: ME-180 (cervical carcinoma) AP-1-bla reporter, EGF-induced, beta-lactamase ratio, 5 h; at 7.69 µM (top of the series). Put shortly: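 A ratiometric CCF4 readout (405 nm excitation; 460 and 530 nm emission) quantified AP-1-driven beta-lactamase in ME-180 cells after 5 h with compound and EC50 EGF; AC50 values were derived for activators and inhibitors.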
As for `NCCSSCCN`, the activity change, negative = inhibition is -2.06% (inactive).

On to `CN(C)c1ccc(C(=C2C=CC(=[N+](C)C)C=C2)c2ccccc2)cc1`, for which the activity change, negative = inhibition is 0.139% (inactive).

As to `Clc1ccccc1-c1nc(-c2ccncc2)no1`, the activity change, negative = inhibition is -0.307% (inactive).

Take `O=C(O)CC[C@@H](C(=O)O)N1C(=O)c2ccccc2C1=O`: the activity change, negative = inhibition is -7.49% (inactive).

For the compound `c1cnc2c(c1)ccc1cccnc12`, the activity change, negative = inhibition was -13.2% (inactive).

In the case of `CN1[C@@H]2CC[C@H]1CC(OC(c1ccccc1)c1ccccc1)C2` (some centres not stated), the activity change, negative = inhibition was 12.3% (inactive).
